# Hits are enriched below; roughly 1.8% of the tested compounds scored in any of these assays.
# TLR9-MyD88 block: inhibitors of TLR9-MyD88 association in cells, primary screen, cell-based, CHO, BLA complementation, fluorescence. Toll-like receptor 9 (Homo sapiens) + Myeloid differentiation primary response protein …. CCF4 FRET ratio. inhibition, % at 4.98 µM. hit rate 0.21% among 340,000. AID 504734, 2011;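 active = inhibition above the mean over all tested compounds plus 3 SD, cut at about 21% in these data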;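 note: 0% = DMSO only wells and 100% = clavulanate BLA inhibitor control wells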
# Rtt109 HAT inh: inhibitors of C. albicans Rtt109/Vps75 HAT, primary screen, biochemical, ThioGlo CoA-SH fluorescence, plate reader; Histone acetyltransferase RTT109 (Candida albicans (strain SC5314 / ATCC MYA-2876)), …; purified Rtt109/Vps75, 4 h; inhibition, % at 34.9 µM; hit rate 0.16% among 330,000; AID 540336, 2011;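 active = inhibition of at least 50% in every replicate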
# NOD2 RIPK2 PPI: NOD2-RIPK2 binding disruptors in cells, primary screen, fluorescence, CHO cells, BLA complementation. inhibition, % at 4.98 µM. hit rate 0.38% among 360,000. Receptor-interacting serine/threonine-protein kinase 2 (Homo sapiens), O43353. CCF4 ratio; in the data active = inhibition above about 21%;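 note: 0% = vehicle only and 100% = reference blocker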
# TLR4 MyD88 comp: inhibitors of TLR4-MyD88 association in cells, primary screen, cell-based, HeLa CL3-4, BLA complementation, FRET ratio; inhibition, % at 8.4 µM; AID 861, 2007; HeLa CL3-4 TLR4/MyD88 BLA complementation; Toll-like receptor 4 (Homo sapiens) + Myeloid differentiation primary response protein …; hit rate 0.18% among 200,000; in the data active = inhibition above about 25%;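 note: 0% = vehicle and 100% = reference inhibitor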
# LANA-H2B inh: blockers of LANA interaction with H2A/H2B – biochemical, FP readout, HTS, primary screen; Protein LANA1 (Human herpesvirus 8 type P (isolate GK18)), Q9QR71; cell-free LANA-H2A/H2B peptide, fluorescence polarization; inhibition, % (test concentration not listed); hit rate 0.6% among 320,000; AID 2629, 2010; in the data active = inhibition mostly above about 10%, no sharp cut-off; inactive = mostly below about 6.7%
# m5-HT2A agonist: mouse Htr2a agonists via beta-arrestin recruitment, primary screen, cell-based, luminescence. 5-hydroxytryptamine receptor 2A (Mus musculus), P35363. CHO-K1 mHTR2A beta-arrestin complementation; percent of 30 µM serotonin response. activation, % at 7.6 µM. hit rate 0.66% among 360,000. AID 624169, 2012;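 active = activation above a run cutoff, the mean activation of all tested compounds plus 3 SD, cut at about 14% in these data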;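 note: 0% = plate median of compound wells and 100% = 30 µM serotonin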
# Target sequence (P35363 whole entry, looked up): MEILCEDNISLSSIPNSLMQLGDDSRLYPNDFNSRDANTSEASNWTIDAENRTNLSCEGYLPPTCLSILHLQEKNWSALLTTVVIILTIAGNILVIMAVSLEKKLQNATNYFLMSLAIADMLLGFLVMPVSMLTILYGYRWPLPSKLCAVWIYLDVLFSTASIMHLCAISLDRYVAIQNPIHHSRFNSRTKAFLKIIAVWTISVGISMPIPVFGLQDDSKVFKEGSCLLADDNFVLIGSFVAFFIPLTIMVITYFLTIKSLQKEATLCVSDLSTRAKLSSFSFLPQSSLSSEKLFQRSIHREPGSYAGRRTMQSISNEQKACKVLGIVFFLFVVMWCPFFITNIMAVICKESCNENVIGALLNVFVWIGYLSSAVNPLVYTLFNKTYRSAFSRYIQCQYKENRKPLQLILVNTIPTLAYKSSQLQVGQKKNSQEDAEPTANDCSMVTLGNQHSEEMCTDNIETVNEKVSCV
# The depositor's hits bear a star; . = not tested or not shown; + = active, no number.
SMILES,TLR9-MyD88 block,Rtt109 HAT inh,NOD2 RIPK2 PPI,TLR4 MyD88 comp,LANA-H2B inh,m5-HT2A agonist
COc1ccc(N2C(S)=C(C#N)C(=O)NC2c2ccc(OC)c(OC)c2)cc1 (stereo unspecified),-4,110*,-3,5,1,2
Cc1ccc2sc(C)[n+](CCO)c2c1,10,104*,2,1,-20,6
CN(C)C(=O)c1ccc(NC(=O)c2cccc(S(=O)(=O)N3CCCc4ccccc43)c2)cc1,-8,11,-6,.,-3,-1
Cc1ccc(C(C#N)c2ccc(C(=O)c3ccc(F)cc3)cc2)cc1 (stereo unspecified),7,-8,-1,10,2,-7
CCCCCCCCN1C(=O)[C@H](CC(=O)NCCCCc2ccccc2)C[C@@]2(C(=O)OCC)CCCC=C12,.,.,-15,.,.,-5
CC(Sc1nnc(C2CC2)n1C1CC1)C(=O)Nc1cccc(S(=O)(=O)N2CCOCC2)c1 (stereo unspecified),-2,1,-2,.,18*,-1
CCOC(=O)c1c(-c2ccccc2)oc2ccc(OCC(O)CN(C)C)cc12 (stereo unspecified),-5,15,0,.,-2,-11
COCC(C)NC(=O)c1cc(-c2ccccc2OC)on1 (stereo unspecified),-1,-2,-6,-11,21*,-3
Cc1cccc(C)c1-n1nnnc1C1(C)CCC(=O)N1Cc1cccc(C(F)(F)F)c1 (stereo unspecified),.,.,0,.,.,4
C#CCNC(=O)C[C@@H]1C[C@@]2(C(=O)OCC)CCCC=C2N(Cc2ccc3c(c2)OCO3)C1=O,.,.,-8,.,.,10
COc1ccc(CCN=C(N)NS(=O)(=O)c2ccc(F)cc2)cc1OC,-4,-4,-1,.,26*,4
CC1(C)Cc2c(cnn2-c2ccc(F)cc2)C(NC(=O)Cn2cncn2)C1 (stereo unspecified),2,-7,9,.,51*,-1
CCc1ccc(CN2CCC(n3nccc3NC(=O)c3ccc4c(c3)OCO4)CC2)cc1,-14,8,-5,.,-4,-10
O=C(c1ccco1)N1CCN(C(=O)c2ccco2)CC1,.,.,9,.,.,11
O=C(N/N=C/c1cc(Br)ccc1O)C(=O)Nc1ccccc1OC(F)(F)C(F)F,-5,7,6,4,-1,-3
CS(=O)(=O)c1ccc(N)c(SSc2cc(S(C)(=O)=O)ccc2N)c1,0,182*,1,.,-4,11
O=C(c1ccco1)N1CCN(C(=O)C23CC4CC(CC(C4)C2)C3)CC1,-5,6,-8,.,0,-1
O=S(=O)(NCCc1ccccc1)c1cccs1,-15,-2,9,.,-4,-2
O=C(Nc1nc2n(n1)C(c1ccccc1)C=C(c1ccccc1)N2)c1ccco1 (stereo unspecified),-5,-2,-1,6,-5,-1
COc1ccc(NN=Nc2nc3c([nH]2)c(=O)n(C)c(=O)n3C)cc1,11,0,-14,.,-1,4
CC1(Cc2ccccc2OC(F)(F)F)C(=O)Nc2ccc(-c3ccsc3)cc21 (stereo unspecified),.,.,-7,.,.,1
COc1ccccc1-c1cc(C(=O)NCc2ccccc2)no1,6,11,-5,-6,-2,-2
CCOC(=O)N1CCC(Nc2ncnc3c2cnn3-c2ccc(C)cc2C)CC1,2,-1,-1,-4,-6,15*
CCN(Cc1nc2cc(Cl)ccc2c(=O)[nH]1)C(=O)c1cccc(OCc2c(C)noc2C)c1,-8,-8,-12,.,91*,2
NC(=O)c1nn(CC(=O)Nc2cccc(S(=O)(=O)N3CCCCCC3)c2)c(=O)c2ccccc12,-20,2,-2,.,+,9
COc1cccc(NC(=O)CN(C)C(=O)c2cc(-c3ccc(C)o3)nc3ccccc23)c1,-4,-132,-7,.,60*,1

# Screening results deposited in PubChem by several laboratories.
